In the library only some 2.5% were active in any assay of this set; here they are far more common.
PHOSPHO1 inh – inhibitors of human PHOSPHO1 phosphatase. inhibition, % at 13.3 µM. AID 1565. Q8TCT1. recombinant PHOSPHO1, absorbance phosphatase assay. actives 1.1% (n = 290,000); in the data active = inhibition above about 60%
G6PDH CS – L. mesenteroides G6PDH inhibition counter-screen; inhibition, % at 5 µM; actives 0.12% (n = 200,000); Purified L. mesenteroides G6PDH, diaphorase/resazurin coupled fluorescence, 45 min; in the data active = inhibition above about 50%
p97 inhibitor – inhibitors of human p97 ATPase | P55072 | recombinant p97 ATPase, Kinase-Glo ATP luminescence, 3 h | inhibition, % at 8 µM | actives 0.42% (n = 220,000) | AID 1481; in the data active = inhibition above about 15%;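 note: 0% = DMSO vehicle and 100% = wells lacking enzyme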
HDAC3 inh – inhibitors of human histone deacetylase 3; O15379; recombinant HDAC3, fluorogenic peptide/trypsin coupled, fluorescence; inhibition, % at 8.3 µM; actives 0.15% (n = 320,000); AID 2718; in the data active = inhibition above about 26%, passing the limit was not always enough
Target sequence (O15379 whole entry, looked up): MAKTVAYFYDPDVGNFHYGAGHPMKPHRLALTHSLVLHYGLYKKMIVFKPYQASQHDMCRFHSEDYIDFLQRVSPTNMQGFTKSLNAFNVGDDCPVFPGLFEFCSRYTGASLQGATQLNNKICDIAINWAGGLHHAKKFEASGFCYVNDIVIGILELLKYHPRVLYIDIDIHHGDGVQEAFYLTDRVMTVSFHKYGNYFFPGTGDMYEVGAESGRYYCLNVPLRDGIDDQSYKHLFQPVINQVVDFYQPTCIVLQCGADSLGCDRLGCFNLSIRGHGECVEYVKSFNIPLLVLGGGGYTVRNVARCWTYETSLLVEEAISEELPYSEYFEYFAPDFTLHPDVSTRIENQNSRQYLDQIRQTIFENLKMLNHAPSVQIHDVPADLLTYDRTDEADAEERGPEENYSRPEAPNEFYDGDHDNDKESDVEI
SUMO HTRF inh – blocks human SUMOylation mediated by UBC9. inhibition, % at 35 µM. HTRF SUMOylation assay, SAE1/SAE2 + UBC9, in vitro. P63279. actives 0.36% (n = 290,000); in the data active = inhibition above about 50%, passing the limit was not always enough
PfM18AAP inh-1 – PfM18AAP enzyme inhibition; AID 1822; recombinant PfM18AAP, H-Glu-NHMec fluorogenic cleavage; actives 1.2% (n = 290,000); inhibition, % at 7.35 µM;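 active = inhibition above the campaign mean inhibition over all tested compounds plus 3 SD, cut at about 28% in these data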;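 note: 0% = plate median of test compound wells and 100% = 2 mM ZnCl2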
PfM18AAP inh-2 – PfM18AAP inhibition, confirmation | shares compounds with PfM18AAP inh-1 | recombinant PfM18AAP, H-Glu-NHMec fluorogenic cleavage | inhibition, % at 7.35 µM | actives 28% (n = 2,400);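 active = mean inhibition over replicate wells above the hit cutoff set for the earlier primary screen, cut at about 29% in these data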;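 note: 0% = median of test compound wells and 100% = 2 mM ZnCl2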
CTSL1 confirm – Cathepsin L (human) inhibition, confirmation; shares compounds with PfM18AAP inh-1; purified cathepsin L1, Z-Leu-Arg-MCA fluorescence; inhibition, % at 5.96 µM; 2,400 tested, under 10 active; AID 2178;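 active = average inhibition across replicates above the hit cutoff set in the earlier primary screen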;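 note: 0% = median of test compound wells and 100% = Z-Phe-Ala-diazomethylketone 1 µM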
Numbers without * were called inactive; . = not tested or not shown.

SMILES	PHOSPHO1 inh	G6PDH CS	p97 inhibitor	HDAC3 inh	SUMO HTRF inh	PfM18AAP inh-1	PfM18AAP inh-2	CTSL1 confirm
Cc1ccc2c(nc3s/c(=C/c4cccs4)c(=O)n32)c1C	27	4	.	.	16	.	.	.
CC1(C)CC(=O)C(C(=S)Nc2ccccc2)=C(NC2CC(C)(C)NC(C)(C)C2)C1	21	8	4	-4	-2	47*	-48	3
CC(=O)N1c2ccc(S(=O)(=O)N3CCC(C(=O)NCCc4ccc(Cl)cc4)CC3)cc2CC1C (centres undefined)	15	.	.	6	16	-7	.	.
CCCc1nnc(SCC(=O)Nc2nccs2)o1	-5	.	.	1	-15	4	.	.
O=C(CSc1nc2ccccc2o1)N/N=C/c1ccc(O)c(O)c1	20	.	13	1	-13	62*	52*	-3
CC(=O)NS(=O)(=O)c1ccc(NC(=O)c2ccc3c(c2)NC(=O)CS3)cc1	.	.	.	-6	.	.	.	.
O=C(Nc1ccncc1)Nc1cccc(C(F)(F)F)c1	36	.	.	12	-8	4	.	.
COc1ccc(C(C)=O)cc1CSc1nc2ccccc2c(=O)n1-c1ccccc1C	21	-3	5	-4	-17	43*	-62	2
Cc1cc2nc3ccc(=[N+](C)C)cc-3sc2cc1N	3	.	-20	.	-316	36*	-18	10
N#Cc1c(/N=C/C=C/c2ccccc2)sc2c1CCCC2	-84	13	4	14	6	35*	-35	3
COc1cc([N+](=O)[O-])ccc1NC(=S)Nn1cnnc1	4	.	.	.	-6	84*	71*	4
CSc1ncc(C(=O)Nc2ccccc2F)c(-c2ccccc2)n1	16	.	.	-9	28	-3	.	.
COCCn1c(Cc2cccn2C)nnc1SCC(=O)NCc1ccc2c(c1)OCO2	-26	3	-2	0	-6	35*	-40	2
CCOC(=O)N1CCc2c(sc(N)c2C#N)C1	-18	.	2	4	14	39*	-43	6
O=c1[nH]c2ccccc2c(O)c1-[n+]1ccccc1	0	.	7	-3	8	1	.	.
O=C1N(c2ccc(Cl)c(Cl)c2)CN(Cc2ccccc2)CN1n1cnnc1	-16	-7	0	0	61*	70*	55*	1
N#CC1=C(N)Nc2ncnn2C1c1ccc([N+](=O)[O-])cc1 (centres undefined)	15	.	3	3	20	16	.	.
Cc1ccc(/C=N/Nc2nncn2N)cc1	33	.	.	-5	-15	40*	-17	1
Cc1cc(C)nc(NNC(=O)c2ccccc2O)n1	19	8	4	0	4	43*	24	-8
COc1ccc(OCc2cc(C(=O)N3C[C@H]4CC[C@H]3C4)no2)c(Cl)c1	-37	.	.	7	-2	-4	.	.
O=c1cc(CN2CCN(Cc3ccccc3)CC2)c2ccc(O)c(O)c2o1	14	.	.	0	4	48*	9	-5
CC(C)N(C(=O)c1nn(C)c2c1CSc1ccccc1-2)C1CCCCC1	8	.	.	-1	-13	3	.	.
CCOC(=O)N1CCN(c2nc3ccc(C)cc3n3cnnc23)CC1	-3	.	.	.	2	-10	.	.
CC(C)CCn1nnnc1CN1CCN(C(=O)c2ccco2)CC1	26	.	.	-3	-2	-4	.	.
O=C(NC(=S)Nc1cccc(S(=O)(=O)NC2=NCCC2)c1)c1cc(-c2ccco2)nc2ccccc12	-19	.	11	0	46	14	.	.
O=[N+]([O-])c1ccc(C(O)CSC(=S)N2CCCCC2)cc1 (centres undefined)	18	.	.	-2	-5	-2	.	.
Cc1ccc(-n2c(N)c(C(=O)N3CCN(C)CC3)sc2=S)cc1	38	-18	0	11	5	59*	19	1
O=S(=O)(c1ccc(F)cc1)N1CCN(Cc2cc3c(cc2Br)OCCO3)CC1	.	.	.	-2	.	.	.	.
Oc1c(CN2CCN(c3ccccn3)CC2)cc(Cl)c2cccnc12	10	-22	2	2	-38	8	.	.

Screening data from PubChem BioAssay.
